For 26 compounds, growth results are on record in PubChem BioAssay (NCI).

About 83,000 compounds went through this panel and 20% of them were active in at least one assay; those are over-represented in the sample as a whole.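 Cells were grown in 96-well plates and exposed to the test compound at a single concentration for 48 hours; results are reported as percent growth, with values below 10 considered active.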 Values without a mark were called inactive. The source made the active and inactive calls.

This assay concerns RPMI-8226 leukemia. The experiment in a line: NCI-60 one-dose screen, 48 h (100 = growth as untreated, 0 = no growth, -100 = all killed). Conditions: 10 µM unless noted.
With `O=c1c2cc(F)ccc2sc2c(Nc3ccncc3)nc3ccccc3c12`, the growth is -31.4% (active). Next, `O=C(Cc1ccccc1)NC(c1ccc(Cl)cc1)c1c(O)ccc2ccccc12` (stereo unspecified): -20.8% (active); `Cc1c(-c2noc(-c3ccc([N+](=O)[O-])cc3)n2)no[n+]1[O-]`: 93.3%; `O=C(c1ccccc1)N(CCc1ccc(Cl)cc1)C(=S)N(C(=O)c1ccccc1)c1ccccc1`: -27% (active).

For `Cc1cc2c(c(C)c1Cl)C(=O)/C(=C/c1cccc([N+](=O)[O-])c1)O2`, the growth was 108%. The same measure for `CCN1C(=O)N(CC)C2C1NC(=S)N2/N=C/C=C/c1ccccc1OC` (stereo unspecified): 16.5%; for `O=C1Nc2ccccc2/C1=C/c1cccs1`: 93.7%; for `COC(=O)/C(=C\c1c(-c2ccccc2)[nH]c2ccccc12)S(C)(=O)=O`: -14.8% (active). Next, `C#CCn1cc(C=C2C(=O)N(C)C(=O)N(C)C2=O)c2cc(Cl)ccc21`: 105%; `COc1ccc2occ(C3=C(c4c[nH]c5ccccc45)C(=O)NC3=O)c2c1`: 53%. For the compound `O=C1/C(=C/c2ccc(O)cc2)COc2ccc(O)c(O)c21`, the growth is -6.76% (active). Next, `N#C/C(=C\c1c(-c2ccccc2)[nH]c2ccccc12)C(=O)c1ccccc1`: -0.917% (active); `CCCN1CCN(c2ccc3nc(-c4ccc5nc(-c6cc(OC)ccc6OC)[nH]c5c4)[nH]c3c2)CC1`: -17% (active); `O=C(NN1C(=O)CSC1c1ccc(Cl)cc1)c1[nH]c2ccc(F)cc2c1-c1ccccc1` (stereo unspecified): 25%. Next, `O=Cc1cc2ccccc2nc1Nc1nccs1`: 64%; `COc1ccc(C2=Nn3c(NN)nnc3SC2)cc1`: 104%; `COC(=O)/C(=C\c1c(C)[nH]c2ccccc12)S(=O)(=O)c1ccccc1`: -45.8% (active). Next, `COC(=O)C1(C)COP(=O)(Nc2ccc(OC)cc2)OC1` (stereo unspecified): 97.7%; `O=c1c2cccc(F)c2sc2c(N3CCNCC3)nc3ccccc3c12`: 1.83% (active); `CCOc1ccc2nc(C)cc(Nc3ccc(Br)cc3)c2c1`: 82.6%. Regarding `COc1cccc2c(=O)c3c(sc12)c(NCCCNCCO)nc1ccccc13`, the growth is 29.1%. Take `O=c1c(-c2nc3ccccc3[nH]2)cc2ccccc2n1Cc1cn(Cc2ccc(N3CCOCC3)cc2)nn1`: the growth was 80.4%.

For the compound `Nc1nc(-c2cnccn2)nn1-c1nc2ccccc2s1`, the growth is 82%. Next, `COc1ccc(-c2cn3c(C(=O)Nc4ccccc4Cl)c(-c4ccccc4)c4c3n2CCCC4)cc1`: 68.5%; `NCCNc1nc2ccccc2c2c(=O)c3cc(F)cc(Cl)c3sc12`: -33.1% (active); `CNCCNc1nc2ccccc2c2c(=O)c3cccc(OC)c3sc12`: -31.4% (active).
